Here are results for 33 molecules from PubChem BioAssay (Tox21).

The nature of test [1]: qHTS assay to identify small molecule antagonists of the glucocorticoid receptor (GR) signaling pathway - cell viability counter screen (AID 720693). Also: nearly all actives have a fitted effect of over 55% in size. Also: potency is read from the fitted curve at half-maximal effect. A general note: Quantitative high-throughput screening tests each substance at several concentrations.
Test [2] can be described thus: qHTS assay for identifying genotoxic compounds that show differential cytotoxicity against isogenic chicken DT40 cell lines with known DNA damage response pathways - wild type cell line (AID 743012). Also: nearly all actives have a fitted effect of over 60% in size. Also: potency is read from the fitted curve at half-maximal effect. Summed up: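 Viability by ATP luminescence (CellTiter-Glo, 30 min RT) after 40 h compound treatment at 37 C/5% CO2, using 300 parental DNA repair-proficient DT40 cells per well.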

Test [3] is described as follows: qHTS assay for identifying genotoxic compounds that show differential cytotoxicity against isogenic chicken DT40 cell lines with known DNA damage response pathways - Rad54/Ku70 mutant cell line (AID 743015). Also: nearly all actives have a fitted effect of over 60% in size. Also: potency is read from the fitted curve at half-maximal effect.
A short description of test [4]: qHTS assay to identify small molecule antagonists of the androgen receptor (AR) signaling pathway using the MDA cell line - cell viability counter screen (AID 743041; also: nearly all actives have a fitted effect of over 45% in size; also: potency is read from the fitted curve at half-maximal effect). The procedure, abridged:
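Using the breast carcinoma line MDA-kb2 AR-luc, test chemicals were co-incubated with R1881 for 16 h; CellTiter-Fluor reagent, added at 15.5 h, provided a fluorescence measure of live cells.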

Test [5] deals with Androgen receptor (Homo sapiens) (UniProt P10275). The test is described as follows: qHTS assay to identify small molecule antagonists of the androgen receptor (AR) signaling pathway using the MDA cell line (AID 743042; also: nearly all actives have a fitted effect of over 55% in size). The procedure, abridged: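 Antagonist mode: compounds plus R1881 agonist added to MDA-kb2 AR-luc cells, incubated 16 h at 37C. Luciferase reporter luminescence quantified, with multiplexed CellTiter-Fluor readout for cell viability.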

Test [6] is described as follows: qHTS assay to identify small molecule antagonists of the androgen receptor (AR) signaling pathway - cell viability counter screen (AID 743033; also: nearly all actives have a fitted effect of over 45% in size).
In test [7] the target is Androgen receptor (Homo sapiens) (UniProt P10275). The test is described as follows: qHTS assay to identify small molecule antagonists of the androgen receptor (AR) signaling pathway (AID 743035; active = well fitted inhibition curve with a large enough effect in the signal ratio in the repeat runs, not every such curve was filed as active; the % refers to the signal ratio; also: potency is read from the fitted curve at half-maximal effect). The procedure, abridged: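 Antagonist mode: AR-bla HEK293 cells co-treated with test compounds and agonist R1881 for 16 h at 37C, 5% CO2. Beta-lactamase activity read as FRET fluorescence after 2 h room-temperature substrate loading.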

The target is the same in test [8]. The test is described as follows: qHTS assay to identify small molecule agonists of the androgen receptor (AR) signaling pathway using the MDA cell line (AID 743040; also: nearly all actives have a fitted effect of over 20% in size; also: potency is read from the fitted curve at half-maximal effect). Summed up: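 Stable MMTV-luciferase reporter in MDA-kb2 cells; note the promoter carries GR as well as AR response elements. 16 h compound treatment, 37C, 0% CO2; ONE-Glo luminescence endpoint.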

Test [9] shares this target. The test is described as follows: qHTS assay to identify small molecule agonists of the androgen receptor (AR) signaling pathway (AID 743036; active = well fitted activation curve with a large enough effect in the signal ratio in the repeat runs, with a control signal flat, not every such curve was filed as active; the % refers to the signal ratio; also: potency is read from the fitted curve at half-maximal effect). Summed up: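 AR-bla HEK293 cells, 2,000/well; 4 h preincubation 37C/5% CO2; compound (DMSO) 16 h at 37C; LiveBLAzer B/G FRET substrate 2 h RT; fluorescence intensity read-out.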
Test [10] is described as follows: qHTS assay for identifying genotoxic compounds that show differential cytotoxicity against isogenic chicken DT40 cell lines with known DNA damage response pathways - Rev3 mutant cell line (AID 743014). Also: potency is read from the fitted curve at half-maximal effect; nearly all actives have a fitted effect of over 55% in size.

Inconclusive results are not listed. The source made the active and inactive calls. Unless noted, calls follow the shape of the dose curve; as a rule, active = well fitted curve in the direction sought with a large enough effect in the repeat runs; inconclusive = weak or mixed curves; inactive = no such curve, though single readings can be large; an effect the other way counts as inactive or inconclusive.

Chain of Androgen receptor (Homo sapiens) (P10275 whole entry, looked up): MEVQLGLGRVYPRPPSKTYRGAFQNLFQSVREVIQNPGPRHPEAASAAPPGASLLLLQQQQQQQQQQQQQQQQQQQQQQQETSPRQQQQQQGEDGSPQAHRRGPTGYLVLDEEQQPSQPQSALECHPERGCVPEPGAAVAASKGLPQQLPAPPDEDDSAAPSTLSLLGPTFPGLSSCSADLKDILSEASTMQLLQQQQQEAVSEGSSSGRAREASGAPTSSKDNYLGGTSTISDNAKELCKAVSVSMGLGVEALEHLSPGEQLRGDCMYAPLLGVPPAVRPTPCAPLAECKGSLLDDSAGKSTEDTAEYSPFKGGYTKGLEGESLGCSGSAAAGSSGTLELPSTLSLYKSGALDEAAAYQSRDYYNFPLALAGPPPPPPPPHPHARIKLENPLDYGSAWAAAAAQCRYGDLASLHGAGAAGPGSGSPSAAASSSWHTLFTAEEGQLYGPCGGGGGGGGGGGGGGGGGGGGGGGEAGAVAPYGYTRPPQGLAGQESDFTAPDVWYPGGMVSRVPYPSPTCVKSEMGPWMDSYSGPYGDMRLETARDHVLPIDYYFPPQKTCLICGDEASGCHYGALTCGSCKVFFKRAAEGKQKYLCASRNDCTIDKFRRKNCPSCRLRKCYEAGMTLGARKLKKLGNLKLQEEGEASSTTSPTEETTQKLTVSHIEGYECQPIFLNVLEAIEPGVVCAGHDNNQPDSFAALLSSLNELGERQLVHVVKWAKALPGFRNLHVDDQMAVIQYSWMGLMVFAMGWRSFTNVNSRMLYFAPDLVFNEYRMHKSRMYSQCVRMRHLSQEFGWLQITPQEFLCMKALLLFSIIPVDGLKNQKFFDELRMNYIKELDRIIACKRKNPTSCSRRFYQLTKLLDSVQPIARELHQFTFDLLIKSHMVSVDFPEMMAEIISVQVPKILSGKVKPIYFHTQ

Regarding `O=C1C(=O)c2ncccc2-c2cccnc21`, the Potency result in test [1], in [4] and in test [5] was “inactive” each time. The Potency in test [2] was 5.96 µM (active); in test [3], 4.22 µM (active).

`COc1ccc(C2(C#N)CCC(C(=O)O)CC2)cc1OC1CCCC1` (centres undefined): the Potency result in [1], in [2], in [3] and in test [4] was “inactive” throughout.

For `CC(=O)O[C@H]1CC[C@@]2(C)C(=CC[C@H]3[C@@H]4CC[C@H](C(C)=O)[C@@]4(C)CC[C@@H]32)C1`, the Potency entry in test [1], in test [2], in [3] and in test [4] was “inactive” each time.

With `CN(CC(=O)N1CCOCC1)Cc1c(Cl)cccc1NC(=O)c1ccccc1`, the Potency entry in test [1], in test [6] and in [4] was “inactive” each time. Further, in test [2], the Potency is 23.7 µM (active).

As to `OC[C@H]1O[C@@H](O[C@H]2[C@H](O)[C@@H](O)[C@H](O)O[C@@H]2CO)[C@H](O)[C@@H](O)[C@@H]1O`, the Potency result in test [1], in [2], in test [3], in test [7], in [8] and in [4] was “inactive” throughout. In addition, in test [5], the Potency result was “inactive”.

As for `O=C(COc1ccc(Cl)cc1)OCCNC12CC3CC(CC(C3)C1)C2`, the Potency entry in [1], in test [2], in [6] and in test [4] was “inactive” each time.

As for `CCC(Oc1ccccc1)C(=O)N[C@@H]1C(=O)N2[C@@H]1SC(C)(C)[C@@H]2C(=O)O` (some centres undefined), the Potency entry in test [1], in test [2], in [3] and in test [4] was “inactive” throughout.

On to `CC[C@H](C)[C@H]1O[C@]2(CC[C@@H]1C)C[C@@H]1C[C@@H](C/C=C(\C)[C@@H](O[C@H]3C[C@H](OC)[C@@H](O[C@H]4C[C@H](OC)[C@@H](O)[C@H](C)O4)[C@H](C)O3)[C@@H](C)/C=C/C=C3\CO[C@@H]4[C@H](O)C(C)=C[C@@H](C(=O)O1)[C@]34O)O2`, for which the figures for the Potency in test [1], in test [2] and in [3] were 6.01 µM (active), 3.76 µM (active) and 7.5 µM (active), respectively. The Potency result in test [7], in test [4] and in [5] was “inactive” each time.

For the molecule `O=C(Nc1ccc(/C=C/c2ccc(NC(=O)c3cc(S(=O)(=O)O)c4cccnc4c3O)cc2S(=O)(=O)O)c(S(=O)(=O)O)c1)c1cc(S(=O)(=O)O)c2cccnc2c1O`, the Potency entry in [1], in [2], in test [6] and in test [4] was “inactive” in each case.

As to `O=S(=O)(O)CCCS(=O)(=O)O`, the Potency result in [1], in test [2], in [3] and in test [4] was “inactive” each time.

`COc1ccc(CCNCC(O)COc2cccc(C)c2)cc1OC` (centres undefined): the Potency result in test [1], in test [6], in test [9], in test [8], in test [4] and in test [5] was “inactive” in each case. The Potency in [2] is 26.6 µM (active).

On to `CC(=O)O[C@]1(C(C)=O)CC[C@H]2[C@@H]3CCC4=CC(=O)CC[C@]4(C)[C@@]3(F)[C@@H](O)C[C@@]21C`, for which the Potency entry in test [1], in [2], in test [3], in [4] and in test [5] was “inactive” in each case. Further, the Potency in test [7] was 8.49 µM (active); in test [8], 0.0531 µM (active).

As to `CO[C@@H]1[C@@H](O[C@@H]2O[C@H](C)[C@@H](O[C@H]3C[C@@](C)(O)[C@@H](O)[C@H](C)O3)[C@H](N(C)C)[C@H]2O)[C@@H](CC=O)C[C@@H](C)[C@@H](O[C@@H]2CC[C@H](N(C)C)[C@@H](C)O2)/C=C/C=C/C[C@@H](C)OC(=O)C[C@H]1O`, the Potency entry in [1], in [2], in test [6] and in test [4] was “inactive” each time.

Regarding `CC(=O)Oc1cc(C)c(OC(C)=O)c2ccccc12`, the Potency entry in test [1] and in [4] was “inactive” each time. Also, the Potency is 21.1 µM (active) in test [2] and 23.7 µM (active) in [3].

For `CC(=O)O[C@H]1CC[C@@]2(C)C(=CC[C@@H]3[C@@H]2CC[C@]2(C)C(c4cccnc4)=CC[C@@H]32)C1`, the Potency result in test [1], in test [6], in test [7], in [8], in test [4] and in test [5] was “inactive” throughout. Moreover, the Potency in [2] is 5.31 µM (active).

Turning to `CC(=O)N[C@@H](C=O)[C@@H](O)[C@H](O)[C@H](O)CO`, the Potency entry in test [1], in test [2], in [3] and in test [4] was “inactive” each time.

Take `CNCC(O)c1ccc(OC(=O)C(C)(C)C)c(OC(=O)C(C)(C)C)c1` (centres undefined): the Potency entry in [1], in [6] and in test [4] was “inactive” throughout. Besides, in test [2], the Potency was 12.7 µM (active).

On to `COc1ccc(C[C@@H](C)NC[C@H](O)c2ccc(O)c(NC=O)c2)cc1`, for which the Potency entry in [1], in test [6] and in test [4] was “inactive” throughout. In addition, the Potency in test [2] is 29.8 µM (active).

Consider `CO[C@H]1C[C@H](O[C@H]2[C@H](C)[C@@H](O[C@@H]3O[C@H](C)C[C@H](N(C)C)[C@H]3OC(C)=O)[C@@H](C)C[C@]3(CO3)C(=O)[C@H](C)[C@@H](OC(C)=O)[C@@H](C)[C@@H](C)OC(=O)[C@@H]2C)O[C@@H](C)[C@@H]1OC(C)=O`, for which the Potency entry in test [1], in test [2], in test [3], in [7], in test [9] and in test [4] was “inactive” throughout. Besides, the Potency result in test [5] is “inactive”.

Turning to `Cc1ncc(COP(=O)(O)O)c(CN)c1O`, the Potency result in test [1], in [2] and in [6] was “inactive” throughout.

For `Cc1c(O)cc2c(c1C)O[C@](C)(CCC[C@H](C)CCC[C@H](C)CCCC(C)C)CC2`, the Potency result in test [1], in test [2], in test [3] and in [4] was “inactive” in each case.

In the case of `C#C[C@]1(O)CC[C@H]2[C@@H]3CCC4=CC(=O)CC[C@@H]4[C@H]3C(=C)C[C@@]21CC`, the Potency result in test [1], in test [6] and in test [4] was “inactive” in each case. The Potency in test [2] is 29.8 µM (active).

In the case of `CCCCCCCCCCCCCCCC(=O)OCC(COC(=O)CCCCCCCCCCCCCCC)OC(=O)CCCCCCCCCCCCCCC`, the Potency result in test [1], in [2], in test [3] and in test [4] was “inactive” each time.

For the molecule `Nc1nc2c(c(=O)[nH]1)N(C=O)C(CNc1ccc(C(=O)N[C@@H](CCC(=O)O)C(=O)O)cc1)CN2` (some centres undefined), the Potency entry in test [1], in test [2], in test [3], in test [6], in test [4] and in test [5] was “inactive” in each case.

As to `O=C(O)CO.[NH2-].[NH2-].[Pt+2]`, the Potency entry in [1], in test [2], in [3] and in [4] was “inactive” throughout.

Consider `O=C(O)CC/C=C\CC[C@@H]1[C@@H](N2CCCCC2)[C@@H](O)C[C@@H]1OCc1ccc(-c2ccccc2)cc1`, for which the Potency result in test [1], in test [6], in test [9], in test [8], in [4] and in test [5] was “inactive” in each case. Moreover, the Potency in test [2] was 13.3 µM (active).

Take `CCC(=O)OCC(=O)[C@@]1(OC(=O)CC)[C@H](C)C[C@H]2[C@H]3[C@H]([C@@H](O)C[C@@]21C)[C@@]1(C)C=CC(=O)C=C1C[C@H]3Cl`: the Potency in [9] was 0.144 µM (active).

Turning to `CCC(=O)NCCC1CCc2ccc3c(c21)CCO3` (centres undefined), the Potency entry in [9] is “inactive”.

`CC(C)(CO)[C@@H](O)C(=O)NCCCC(=O)O`: the Potency result in test [7] is “inactive”.

For `CCC(=O)O[C@H]1CC[C@H]2[C@@H]3CCc4cc(O)ccc4[C@H]3CC[C@]12C`, the Potency in test [2] was 23.7 µM (active); in [10], 21.1 µM (active); in test [3], 23.7 µM (active). In addition, the Potency entry in [6], in test [4] and in test [5] was “inactive” each time.

Turning to `C=C1C(=C/C=C2\CCC[C@]3(C)[C@@H]([C@H](C)/C=C/[C@H](C)C(C)C)CC[C@@H]23)C[C@@H](O)C[C@@H]1O`, the values for the Potency in [2], in test [10] and in [3] were 13.3 µM (active), 21.1 µM (active) and 16.8 µM (active), respectively. Besides, the Potency result in test [9], in [8] and in test [4] was “inactive” each time.

Consider `CCOc1ccc(N=Nc2ccc(N)cc2N)cc1`, for which the Potency in test [2] was 23.7 µM (active); in test [3], 21.1 µM (active); in test [8], 0.473 µM (active); in [4], 15 µM (active). Also, the Potency result in test [6] and in test [5] was “inactive” in each case.

Turning to `COc1cc(/C=C/C(=O)N2CCN(CC(=O)N3CCCC3)CC2)cc(OC)c1OC`, the Potency entry in test [2], in test [3], in test [6], in test [7], in [8] and in test [4] was “inactive” each time. For the same molecule, the Potency result in [5] was “inactive”.
